The subject of one experiment is astro (control astrocytes). The experiment is described as follows: Drug repurposing screens with cells derived from glioblastoma tumor samples (AID 1345199; active means well fitted curve in the direction sought with a large enough effect; an effect the other way counts as inactive or inconclusive; further: nearly all actives have a fitted effect of over 40% in size; further: potency means the concentration at half of the fitted maximal effect). The settings on record: viability, ATP luminescence, 48 h; series mostly up to 45.9 µM. The procedure, abridged:
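Primary testing used CD133+ neurospheres from four GBM patients, seven concentrations, 48 h exposure and ATP-based viability; confirmation added three slower-growing patient lines.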

Experiment [1] addresses Nuclear receptor subfamily 1 group I member 2 (Rattus norvegicus) (UniProt Q9R1A7). The experiment is described as follows: qHTS assay for small molecule activators of the rat pregnane X receptor (rPXR) signaling pathway (AID 651751). Particulars: rPXR reporter cells, luciferase (One-Glo), 24 h. On the technique in general: In qHTS, concentration-response curves come from the screen itself.

Experiment [2] can be described thus: qHTS assay for small molecule activators of the human pregnane X receptor (PXR) signaling pathway (AID 720659). Particulars: DPX-2 HepG2 CYP3A4-luciferase, 24 h; series mostly up to 92.3 µM.
The nature of experiment [3]: qHTS assay to identify inhibitors of the type 1 interferon - major histocompatibility complex class I in skeletal muscle: Counter screen cell viability and HiBit confirmation (AID 1347412; active means well fitted curve in the direction sought with a large enough effect; an effect the other way counts as inactive or inconclusive; further: potency means the concentration at half of the fitted maximal effect; on all read-outs here: nearly all actives have a fitted effect of over 60% in size). Particulars: iHSKM muscle cells + IFN-b, HiBiT or CellTiter-Glo, 24 h; for activity change, negative = inhibition: at 45.9 µM (top of the series). The procedure, abridged:
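Myoblasts (C25cl48, HLA-B HiBiT) seeded in medium without dexamethasone, IFN-b 4 ng/ml added except unstimulated columns; 1 hr later compounds pinned (12-pt 1:3, top 46 uM final). Incubated 24 hrs, lysed 10 min, luminescence measured.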

Values joined by “and” are separate entries in the source; they are usually repeats but may differ in a detail not shown here. Identical values can stand only once. A number with no mark means an inactive call. Results filed as inconclusive are left out. Where a call stands in place of a potency, no number is given. Active and inactive are the calls of the source. Unless noted, how the calls were made is not given here.

Sequence of Nuclear receptor subfamily 1 group I member 2 (Rattus norvegicus) (Q9R1A7 whole entry, looked up): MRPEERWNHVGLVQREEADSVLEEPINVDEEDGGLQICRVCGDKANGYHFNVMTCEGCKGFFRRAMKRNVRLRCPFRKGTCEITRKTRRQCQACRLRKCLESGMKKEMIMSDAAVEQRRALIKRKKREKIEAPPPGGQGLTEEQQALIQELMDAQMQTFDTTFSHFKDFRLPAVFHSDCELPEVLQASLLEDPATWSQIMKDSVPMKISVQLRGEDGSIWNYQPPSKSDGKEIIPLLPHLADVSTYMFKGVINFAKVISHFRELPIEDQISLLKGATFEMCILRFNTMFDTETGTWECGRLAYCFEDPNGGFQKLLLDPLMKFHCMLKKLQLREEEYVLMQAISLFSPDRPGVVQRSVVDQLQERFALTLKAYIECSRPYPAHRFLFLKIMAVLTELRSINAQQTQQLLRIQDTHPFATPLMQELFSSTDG

Consider `Nc1ccc(S(=O)(=O)Nc2nccs2)cc1`, for which the Potency entry in the experiment with astro was “inactive”. Besides, the max response in experiment [1] was -1.7%. The compound was called inactive in experiment [2].

As to `NC(=O)c1ncn([C@@H]2O[C@H](CO)[C@@H](O)[C@H]2O)n1`, the Potency entry with astro was “inactive”. In addition, the max response in experiment [1] is -13.6%. In addition, in experiment [2], the outcome was inactive.

As to `CC(=O)O[C@@]12CO[C@@H]1C[C@H](O)[C@@]1(C)C(=O)[C@H](O)C3=C(C)[C@@H](OC(=O)[C@H](O)[C@@H](NC(=O)OC(C)(C)C)c4ccccc4)C[C@@](O)([C@@H](OC(=O)c4ccccc4)[C@H]21)C3(C)C`, the figures for the activity change, negative = inhibition in experiment [3] (HiBiT) and in experiment [3] (Viability) were -20.7% and -25.4%, respectively.

In the case of `O=C1NS(=O)(=O)c2ccccc21`, the Potency entry in the experiment with astro is “inactive”. For the same compound, in experiment [1], the max response was -2.55%. For the same compound, the compound was called inactive in experiment [2].

As to `C[C@]12CC[C@@H]3c4ccc(O)cc4CC[C@H]3[C@@H]1CCC2=O`, in the experiment on astro, the Potency result is “inactive”. Further, the max response in experiment [1] is 1.32%.

As to `COc1ccccc1O`, the Potency entry in the experiment with astro is “inactive”. Besides, the outcome in experiment [2] was inactive.

`CN(C)CCOC(C)(c1ccccc1)c1ccccn1` (stereo unspecified): the Potency result in the experiment with astro is “inactive”. In addition, the max response in experiment [1] is 2.43%. Moreover, the result in experiment [2] was inactive.

Turning to `C[C@@H]1CN(c2c(F)c(F)c3c(=O)c(C(=O)O)cn(C4CC4)c3c2F)C[C@H](C)N1`, the Potency entry with astro was “inactive”.

With `Oc1cccc(O)c1`, the Potency entry with astro was “inactive”. Moreover, the max response in experiment [1] was 4.18%. For the same compound, in experiment [2], the result was inactive.

For `CC(=O)Oc1ccc(C2(c3ccc(OC(C)=O)cc3)C(=O)Nc3ccccc32)cc1`, the activity change, negative = inhibition in experiment [3] (Viability) is -23.2%.

With `O=C1c2c(O)cccc2Cc2cccc(O)c21`, the Potency entry with astro is “inactive”. Besides, in experiment [1], the max response was -0.627%. In experiment [2], the compound was classed as inactive.

Take `COc1ccc(Cl)cc1C(=O)NCCc1ccc(S(=O)(=O)NC(=O)NC2CCCCC2)cc1`: the Potency entry with astro was “inactive”. Further, the max response in experiment [1] was 1.29%.

For the compound `CCOC(=O)c1ccc(O)cc1`, in the experiment on astro, the Potency result was “inactive”. In experiment [1], the max response was 1.86%. Moreover, the outcome in experiment [2] was inactive.

In the case of `CN(C)CCC=C1c2ccccc2CCc2ccccc21`, the max response in experiment [1] was 4.03% and -3.34%.

`CCN(CC)CCNC(=O)c1c(C)[nH]c(/C=C2\C(=O)Nc3ccc(F)cc32)c1C`: the Potency in the experiment on astro is 12.6 µM (active); in experiment [3] (HiBiT), 3.94 µM (active); in experiment [3] (Viability), 7.01 µM (active).

In the case of `Cc1cc2nc3c(=O)[nH]c(=O)nc-3n(C[C@H](O)[C@H](O)[C@H](O)CO)c2cc1C`, the Potency entry in the experiment with astro was “inactive”. For the same compound, the max response in experiment [1] is 2.07%.

Turning to `NC(=O)N/N=C/c1ccc([N+](=O)[O-])o1`, the Potency entry in the experiment with astro is “inactive”. Further, the max response in experiment [1] is -8.95% and -7.82%. For the same compound, the call in experiment [2] was inactive.

As for `NCCNCCNCCNCCN`, the Potency entry in the experiment with astro is “inactive”. Further, the max response in experiment [1] was -1.57% and 1.12%. In experiment [2], the compound was called inactive.

`CC[C@H]1CN2CCc3cc(OC)c(OC)cc3[C@@H]2C[C@@H]1C[C@H]1NCCc2cc(OC)c(OC)cc21`: the Potency in experiment [3] (HiBiT) is 0.787 µM (active). The activity change, negative = inhibition in experiment [3] (Viability) was -15.7%.

`CC(O)COc1ccccc1` (stereo unspecified): the Potency result in the experiment with astro was “inactive”. In addition, the max response in experiment [1] was 0.833%. For the same compound, the compound was called inactive in experiment [2].

On to `Cc1cc(CC(=O)O)n(C)c1C(=O)c1ccc(Cl)cc1`, for which the Potency result with astro was “inactive”. Further, in experiment [1], the max response is -6.77%. Also, in experiment [2], the call was inactive.

For `O=S(=O)(O)NC1CCCCC1`, in the experiment with astro, the Potency result was “inactive”. For the same compound, the max response in experiment [1] was 1.16%. In addition, the result in experiment [2] was inactive.

Turning to `Cc1cccc(Nc2cc(Cl)nc(SCC(=O)O)n2)c1C`, the Potency result in the experiment with astro was “inactive”. The max response in experiment [1] is -4.85%. Besides, in experiment [2], the compound was called inactive.

On to `NCCNCCNCCN`, for which, in the experiment on astro, the Potency result was “inactive”. Besides, the max response in experiment [1] was 9.63%. The outcome in experiment [2] was inactive.

Take `CCCc1c(OCCCCc2nn[nH]n2)ccc(C(C)=O)c1O`: the Potency in the experiment on astro is 25.1 µM (active). Moreover, the max response in experiment [1] is -2.11%.

Take `CC1(C)[C@@H]2CC[C@@]1(C)C(=O)C2`: the Potency entry in the experiment with astro is “inactive”. Further, the max response in experiment [1] is 4.84%. Further, the compound was called inactive in experiment [2].

For the compound `CCCCOC(=O)c1ccc(O)cc1`, the Potency result in the experiment on astro is “inactive”. Further, the max response in experiment [1] is -8.55% and 2.81%.

For the compound `CC(CN(C)C)CN1c2ccccc2CCc2ccccc21` (stereo unspecified), in the experiment with astro, the Potency entry was “inactive”.

For `CC(CN1c2ccccc2Sc2ccccc21)N(C)C` (stereo unspecified), in the experiment on astro, the Potency was 20 µM (active). Further, the max response in experiment [1] is 3.22%.

With `CC12CCC(CC1)C(C)(C)O2`, the Potency result in the experiment on astro was “inactive”. In addition, in experiment [1], the max response was 2.12%. Moreover, the compound was called inactive in experiment [2].

`[Cl][In]([Cl])[Cl]`: the Potency result with astro is “inactive”. Also, the max response in experiment [1] is -5.11%. In experiment [2], the call was inactive.

As for `CCCCCCCCCCCCOS(=O)(=O)O`, the Potency entry with astro was “inactive”. For the same compound, in experiment [1], the max response is 1.76% [middle of 4 runs]. In addition, the result in experiment [2] was inactive.

As to `O=C1O[C@H]([C@@H](O)CO)C(O)=C1O`, the Potency entry in the experiment on astro was “inactive”. Moreover, in experiment [1], the max response was 2.78% and -0.0955%. The result in experiment [2] was inactive.

For the compound `CCCCC(CC)COC(=O)c1ccccc1O` (stereo unspecified), the Potency entry in the experiment on astro is “inactive”. Besides, in experiment [1], the max response was 2.15%. Moreover, the call in experiment [2] was inactive.

For the compound `CC(O)CN(CCN(CC(C)O)CC(C)O)CC(C)O` (stereo unspecified), in the experiment with astro, the Potency result was “inactive”. For the same compound, the max response in experiment [1] was -2.51%. In experiment [2], the compound was called inactive.

As for `CNC(=O)Oc1ccc2c(c1)[C@]1(C)CCN(C)[C@@H]1N2C`, the Potency entry in the experiment with astro is “inactive”. In addition, the max response in experiment [1] was 1.34%. The compound was classed as inactive in experiment [2].

(Values after PubChem BioAssay (NCATS).)
